# HCV inh: qHTS Assay for Inhibitors of Hepatitis C Virus (HCV). Huh7.5.1 HCVcc-Cre infection, luciferase reporter, 44 h. Potency, µM (series often up to 41.8 µM), actives largely listed as inhibitors. AID 651820, 2012. hit rate 3.4% among 340,000
#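 Compounds are dispensed onto cells plated 4 h earlier at 1,000 per well, with HCVcc-Cre virus (about 0.5 moi) added next. Following 44 h of culture, luminescent signal is measured for 15 sec after 15 min with substrate at room temperature.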
# FMDV inh: High Throughput Screening for Foot and Mouth Disease Virus Antivirals; hit rate 1.2% among 410,000; FMDV antiviral cell-based qHTS; Potency, µM (doses to about 57.9 µM), most hits filed as inhibitors; calls by dose curve; tested in HEK293T cells; also: read-out not given here; nearly all actives have a fitted effect of over 45% in size
# HCMV inh: qHTS Assay for inhibitors of the human cytomegalovirus (HCMV); HFF cells, HCMV-luciferase reporter, 72 h; hits give low values; activity change, negative = inhibition, % at 57.5 µM; hit rate 4.5% among 410,000; AID 1259415, 2018; in the data active = activity change below about -60%; inconclusive = no clear call, values can overlap the other calls; inactive = above about -39%
#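 After 16 h attachment at 37C, HFF cells received test compound and HCMV-luciferase (1 PFU/cell); reporter luminescence read 72 h later, data normalized against buffer-only and known inhibitor Salinomycin.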
# AmpC inh no detg: qHTS Inhibitors of AmpC Beta-Lactamase (assay without detergent); AID 485341, 2010; Potency, µM (titrated, usually from 57.1 µM), most hits filed as inhibitors; P00811; hit rate 0.52% among 330,000; AmpC nitrocefin hydrolysis, absorbance 480 nm, 0.0001% Triton; also: nearly all actives have a fitted effect of over 20% in size
# Target sequence (P00811 whole entry, looked up): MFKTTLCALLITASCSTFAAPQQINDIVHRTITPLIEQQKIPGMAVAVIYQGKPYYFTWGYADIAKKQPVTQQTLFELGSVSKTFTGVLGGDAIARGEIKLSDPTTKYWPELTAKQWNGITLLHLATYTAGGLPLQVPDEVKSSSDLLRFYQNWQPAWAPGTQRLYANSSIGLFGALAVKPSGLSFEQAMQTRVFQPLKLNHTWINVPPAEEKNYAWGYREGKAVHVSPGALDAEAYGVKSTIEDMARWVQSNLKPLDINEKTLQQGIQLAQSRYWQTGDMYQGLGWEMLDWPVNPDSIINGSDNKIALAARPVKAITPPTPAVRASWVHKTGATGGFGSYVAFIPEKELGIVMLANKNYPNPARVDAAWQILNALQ
#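 20 mM phosphate pH 7.0 + 0.01% (detergent screen) or 0.0001% Triton X-100; 5.3 nM AmpC reagent; cpd preinc 15 min RT; nitrocefin (800 uM stock) to start; A480 q20 s × 4 min; Activity was normalised to no-enzyme and no-compound control wells.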
# AmpC inh detg: qHTS Inhibitors of AmpC Beta-Lactamase (assay with detergent); Potency, µM (top dose mostly 114 µM), usual class: inhibitors; AmpC hydrolysis of nitrocefin, absorbance 480 nm, 0.01% Triton; hit rate 0.041% among 370,000; also: nearly all actives have a fitted effect of over 25% in size
#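 20 mM phosphate pH 7.0 + 0.01% (detergent screen) or 0.0001% Triton X-100; 5.3 nM AmpC reagent; cpd preinc 15 min RT; nitrocefin (800 uM stock) to start; A480 q20 s × 4 min; Activity was normalised to no-enzyme and no-compound control wells.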
# A number is an active result; n = inactive; u = inconclusive; x = not tested or not shown. Compounds with a hit are over-represented: about 7.3% of the library has one in this group of screens. Unless noted, calls follow the shape of the dose curve; as a rule, active = well fitted curve in the direction sought with a large enough effect; inconclusive = small, poorly fitted or top-dose-only effect, or another doubt; inactive = no such curve, though single readings can be large; an effect the other way counts as inactive or inconclusive.
SMILES,HCV inh,FMDV inh,HCMV inh,AmpC inh no detg,AmpC inh detg
Cc1ccc(CNC(=O)CCCn2c(=O)[nH]c3ccc(Br)cc3c2=O)cc1,x,n,n,x,n
O=C(CN1CCN(Cc2ccccc2)CC1)NCCc1ccccc1,n,n,n,n,u
CCn1c(=NC(=O)CS(=O)(=O)c2ccc(F)cc2)sc2cccc(OC)c21,u,u,u,n,u
Cc1ccc(C(=O)N2CCN(c3ncnc4c(C)csc34)CC2)cc1,u,n,n,n,n
COCCn1nnnc1C(C(C)C)N(Cc1ccccc1)Cc1cc2cc(OC)ccc2[nH]c1=O (stereo not given),u,n,n,n,n
CCOC(=O)C1CCN(C(=O)Cn2c(=O)c3cccn3c3cccnc32)CC1,11.2µM,n,n,n,n
O=C(NNC1=Nc2ccccc2SC1)c1ccccc1F,14µM,n,-86,n,n
Cc1ccc(-c2csc3ncnc(SCC(N)=O)c23)cc1,u,n,n,n,n
Cc1cc(C)cc(N(C(=O)CNC(=O)c2ccco2)C(C(=O)NC2CCCC2)c2ccncc2)c1 (stereo not given),n,n,-67,n,n
COc1cc(C[C@@H]2C(=O)OC[C@H]2Cc2ccc(OC)c(OC)c2)ccc1O,u,20µM,-89.8,n,n
COc1cc(/C=C2\CCc3ccccc3C2=O)cc(OC)c1OC,u,n,-74,n,n
CCC(C(=O)Nc1ccc(N2CCOCC2)c(S(=O)(=O)Nc2ccccc2OC)c1)c1ccccc1 (stereo not given),u,n,-81.2,n,x
O=C(NNC(=O)c1cc(Br)c(Br)s1)c1ccncc1,n,n,n,n,n
COC(=O)/C=C/[C@@H](CC1CCCC1)NC(=O)C(F)(F)F,x,x,n,x,x
CN1CCN(c2ccccc2/C=C2/C(=O)Nc3ccccc32)CC1,n,u,x,n,n
CCOc1ccc(CCNC(=O)c2ccc(C)c(-n3cnc4cccnc43)c2)cc1,x,n,n,x,n
COc1ccccc1NC(=O)c1ccc(C(=O)Nc2ccccc2OC)nc1,n,n,n,n,n
O=C(C[C@@H]1C/C=C/CC[C@H](Cc2ccc(F)cc2)C(=O)OC[C@@H](Cc2ccccc2)NC1=O)N[C@H](CO)Cc1ccccc1,u,n,-99,n,x
CN(C)c1cccc2c1c(NC(=O)Nc1ccc(F)cc1F)nn2C,u,n,-62.7,n,n
O=C(NC(=S)Nc1ccc2c(c1)OCCO2)c1ccc(F)cc1Cl,n,n,u,n,79.4µM
Cc1cc(N2CCN(C)CC2)ccc1NC(=O)c1c2c(nc3ccccc13)CCN(Cc1ccccc1)C2,2µM,n,x,n,n
CS(=O)(=O)N(CCCC(=O)N1CCCCCC1)c1cccc(Cl)c1,n,n,n,n,n
Fc1ccc(Nc2nc(SCc3ccccc3F)nc3ccccc23)cc1,x,n,-86,x,n
CCOC(=O)C1CCN(CCC(=O)Nc2ccc(Br)c(C)c2)CC1,u,u,n,n,n
COc1ccc(NS(=O)(=O)c2ccc(C)c(C(=O)N3CCCCCCC3)c2)cc1,n,n,n,n,u
SMILES,HCV inh,FMDV inh,HCMV inh,AmpC inh no detg,AmpC inh detg
CSc1nnc(NC(=O)c2nc(S(=O)(=O)Cc3ccccc3)ncc2Cl)s1,12.6µM,6.31µM,-101.7,n,n
COc1c(F)c(F)c(C(=O)Nc2ccc(N3CCN(C(C)=O)CC3)c(Cl)c2)c(F)c1F,u,u,-83,n,n
COc1ccc(-c2csc(C(C)(O)c3cccc(F)c3)n2)cn1 (stereo not given),x,u,n,x,x
Cc1nc2ccccc2c2oc(C(=O)NCCN3CCCCC3C)cc12 (stereo not given),u,n,n,n,u
O=C(Nc1cccc(S(=O)(=O)N2CCCCC2)c1)Nc1ccc(Cl)cc1Cl,u,u,-100,u,n
CNC(=O)c1ccc(-c2sc3nc(N4CCOCC4)c4c(c3c2N)CC(C)(C)OC4)o1,u,n,n,n,n
O=C(CSc1nc2ccc(Nc3nc(N4CCOCC4)nc(N4CCOCC4)n3)cc2s1)Nc1ccccc1F,u,n,-97,n,n
CCC(C)NS(=O)(=O)c1ccc(S(=O)(=O)N(CCc2ccc(OC)c(OC)c2)Cc2cccs2)cc1 (stereo not given),11.2µM,n,-64.2,n,n
CNC(=O)OCc1snc(-c2ccccc2)c1COC(=O)NC,x,n,n,x,x
CCOC(=O)c1c(NC(=O)CSc2nccn2C)sc(C(=O)NC)c1C,10µM,n,n,n,u
COc1ccccc1C(=O)Nc1nc2cc3c(cc2s1)OCCO3,u,n,x,n,n
COCC(=O)N/N=C/c1ccc(Sc2nc3ccccc3s2)o1,n,n,n,n,n
CC(=O)N1CCN(c2nc(-c3cccs3)nc3ccccc23)CC1,11.2µM,n,n,n,n
O=C1CC(NC2CCN(C(=O)c3cccc(F)c3)CC2)C(=O)N1 (stereo not given),n,n,n,n,n
Cc1cccc(C)c1Nc1c(-c2ccccn2)nc2ccccn12,10µM,n,-97.1,n,n
O=C(NCC(c1ccccc1)c1ccccc1)c1nn(-c2ccccc2Cl)nc1CO,x,u,-92.4,x,n
CC(C)CCOc1cccc(OCC(=O)Nc2ccncc2)c1,u,n,-77,n,n
N#Cc1ccc(Nc2nc(-c3ccc(O)cc3O)cs2)cc1C(F)(F)F,11µM,35µM,x,n,n
CCOC(=O)c1c(N)sc(C(=O)Nc2ccccc2F)c1C,n,n,n,n,n
Cc1cc(NC(=O)c2ccc([N+](=O)[O-])o2)ccc1NC(=O)c1ccco1,u,n,-85,n,n
Cc1ccc(S(=O)(=O)Cc2ccc(C(=O)N3CCCC3)o2)cc1,n,n,n,n,n
CCNC(=O)C1(C)CCCN(C(=O)COc2ccc(Cl)cc2Cl)C1 (stereo not given),x,x,n,x,x
COc1cc2c(=O)n(CCC(=O)NCC3CCCO3)c(=O)n(CC(=O)Nc3ccc(C)cc3)c2cc1OC (stereo not given),n,n,n,n,n
O=C(CSc1nc2ccccc2s1)N1CCCCC1,n,x,n,n,u
CN(C)C(CNC(=O)c1sc2ccccc2c1Cl)c1ccco1 (stereo not given),x,n,n,x,x
Cc1ccc(S(=O)(=O)Cc2ccc(C(=O)N3CCCCCC3)o2)cc1,n,n,-62.9,n,u
CC(C)C(NS(=O)(=O)c1cccc2cccnc12)C(=O)Nc1ccc(OC(F)(F)F)cc1 (stereo not given),x,n,n,x,n

# Screening data as filed in PubChem BioAssay.
